Measured values: the supplement of paper PMC11732987, “Enantioselective OTUD7B fragment discovery through chemoproteomics screening and high-throughput optimisation” (Communications Chemistry, 2025)

What was measured:
Experiment in all cases: log2 ratio of Biotin-Ahx-Ub-VS probe labelling (fragment/DMSO); higher = less target engagement (more negative = stronger competition), active = hit call of the paper (q ≤ 0.05, log2 ratio ≤ -1)
Settings in all cases: compound concentration: 200 uM; treatment time: 3 h
[1] = target: T1, ALG13 (UniProt Q9NP73)
T1 sequence (whole entry): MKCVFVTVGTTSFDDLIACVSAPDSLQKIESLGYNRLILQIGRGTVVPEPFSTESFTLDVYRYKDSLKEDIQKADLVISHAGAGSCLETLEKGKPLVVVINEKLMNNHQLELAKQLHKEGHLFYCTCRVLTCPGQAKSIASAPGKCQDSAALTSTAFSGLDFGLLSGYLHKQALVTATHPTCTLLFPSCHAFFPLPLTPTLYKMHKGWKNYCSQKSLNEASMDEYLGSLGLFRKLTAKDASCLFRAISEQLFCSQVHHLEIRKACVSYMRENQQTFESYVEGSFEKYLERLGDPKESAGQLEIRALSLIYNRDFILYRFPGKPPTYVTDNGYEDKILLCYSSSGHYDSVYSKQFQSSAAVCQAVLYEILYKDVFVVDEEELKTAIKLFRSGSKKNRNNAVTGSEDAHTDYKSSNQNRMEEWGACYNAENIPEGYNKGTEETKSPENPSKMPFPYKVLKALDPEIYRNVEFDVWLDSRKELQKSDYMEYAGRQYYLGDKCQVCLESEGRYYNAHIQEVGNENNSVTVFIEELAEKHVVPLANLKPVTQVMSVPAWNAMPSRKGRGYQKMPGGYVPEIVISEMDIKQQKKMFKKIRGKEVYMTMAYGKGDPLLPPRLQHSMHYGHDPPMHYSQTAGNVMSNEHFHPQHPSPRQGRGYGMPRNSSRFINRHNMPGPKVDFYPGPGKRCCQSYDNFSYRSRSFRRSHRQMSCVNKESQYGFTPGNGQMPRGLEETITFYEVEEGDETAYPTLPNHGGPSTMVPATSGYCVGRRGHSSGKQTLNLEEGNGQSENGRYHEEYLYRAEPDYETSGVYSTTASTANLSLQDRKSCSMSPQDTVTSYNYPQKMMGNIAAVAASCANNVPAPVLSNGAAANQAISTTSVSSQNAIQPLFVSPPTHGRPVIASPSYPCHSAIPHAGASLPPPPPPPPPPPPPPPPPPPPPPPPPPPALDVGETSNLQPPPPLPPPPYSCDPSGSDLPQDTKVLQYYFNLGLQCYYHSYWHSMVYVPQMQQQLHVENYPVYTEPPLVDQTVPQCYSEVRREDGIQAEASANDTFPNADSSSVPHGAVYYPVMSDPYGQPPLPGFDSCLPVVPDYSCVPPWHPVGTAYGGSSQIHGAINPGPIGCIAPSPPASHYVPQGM
Summary of the method: (§1)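 Fragment (200 µM) or vehicle was incubated for 3 h with triplicate HEK293T lysate samples of 495 µg, which were then treated with Biotin-Ahx-Ub-VS at 0.5 µM final for 1 h. Labelled DUBs were enriched on NeutrAvidin, digested with LysC and trypsin, and analysed by diaPASEF LC-MS/MS. Values are average log2 fragment/vehicle ratios from an unpaired t-test on global-median-normalised Spectronaut label-free quantities, using proteins with ≥2 unique peptides.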

[2] = target: ATXN3 (UniProt P54252)
Chain of ATXN3 (P54252 whole entry): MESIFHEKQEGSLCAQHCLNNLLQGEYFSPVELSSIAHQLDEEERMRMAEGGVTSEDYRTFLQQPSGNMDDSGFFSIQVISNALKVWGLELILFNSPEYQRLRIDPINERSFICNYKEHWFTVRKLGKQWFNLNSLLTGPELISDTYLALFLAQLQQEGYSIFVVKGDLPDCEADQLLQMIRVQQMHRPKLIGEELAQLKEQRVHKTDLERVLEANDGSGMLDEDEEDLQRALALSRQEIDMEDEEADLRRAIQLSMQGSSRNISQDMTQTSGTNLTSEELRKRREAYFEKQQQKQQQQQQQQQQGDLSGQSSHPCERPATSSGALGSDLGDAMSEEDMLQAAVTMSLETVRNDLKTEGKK
Summary of the method: as §1

[3] = target: T2, BAP1 (UniProt Q92560)
T2 sequence (whole entry): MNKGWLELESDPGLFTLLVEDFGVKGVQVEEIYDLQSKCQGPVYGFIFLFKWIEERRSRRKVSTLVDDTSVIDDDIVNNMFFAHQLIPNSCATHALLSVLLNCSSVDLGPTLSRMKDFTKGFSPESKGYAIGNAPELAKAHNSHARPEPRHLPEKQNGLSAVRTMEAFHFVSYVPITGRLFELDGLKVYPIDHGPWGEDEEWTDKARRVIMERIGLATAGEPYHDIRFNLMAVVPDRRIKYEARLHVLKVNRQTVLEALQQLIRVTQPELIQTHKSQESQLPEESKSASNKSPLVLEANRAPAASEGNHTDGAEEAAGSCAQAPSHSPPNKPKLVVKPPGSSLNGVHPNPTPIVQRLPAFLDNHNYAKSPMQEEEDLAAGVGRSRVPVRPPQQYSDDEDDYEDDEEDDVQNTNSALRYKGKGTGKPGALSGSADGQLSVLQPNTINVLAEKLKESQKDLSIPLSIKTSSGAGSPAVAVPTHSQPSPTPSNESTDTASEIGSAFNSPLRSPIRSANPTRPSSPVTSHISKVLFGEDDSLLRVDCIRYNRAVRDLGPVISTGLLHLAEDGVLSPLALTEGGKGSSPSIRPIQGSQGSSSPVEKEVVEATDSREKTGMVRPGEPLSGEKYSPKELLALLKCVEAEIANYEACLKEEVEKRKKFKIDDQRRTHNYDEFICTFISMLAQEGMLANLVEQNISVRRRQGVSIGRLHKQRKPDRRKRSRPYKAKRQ
Summary of the method: as §1

[4] = target: EIF3F (UniProt O00303)
Chain of EIF3F (O00303 whole entry): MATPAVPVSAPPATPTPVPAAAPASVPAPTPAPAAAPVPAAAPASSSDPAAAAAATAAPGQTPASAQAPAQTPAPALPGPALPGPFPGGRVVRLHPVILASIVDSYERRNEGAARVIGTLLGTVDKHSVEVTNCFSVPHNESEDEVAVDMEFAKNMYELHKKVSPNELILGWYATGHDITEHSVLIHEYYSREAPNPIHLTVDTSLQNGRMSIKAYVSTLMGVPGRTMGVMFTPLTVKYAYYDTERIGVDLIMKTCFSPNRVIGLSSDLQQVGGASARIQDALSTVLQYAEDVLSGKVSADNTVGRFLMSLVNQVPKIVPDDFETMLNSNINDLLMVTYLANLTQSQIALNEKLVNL
Summary of the method: as §1

[5] = target: EIF3H (UniProt O15372)
Chain of EIF3H (O15372 whole entry): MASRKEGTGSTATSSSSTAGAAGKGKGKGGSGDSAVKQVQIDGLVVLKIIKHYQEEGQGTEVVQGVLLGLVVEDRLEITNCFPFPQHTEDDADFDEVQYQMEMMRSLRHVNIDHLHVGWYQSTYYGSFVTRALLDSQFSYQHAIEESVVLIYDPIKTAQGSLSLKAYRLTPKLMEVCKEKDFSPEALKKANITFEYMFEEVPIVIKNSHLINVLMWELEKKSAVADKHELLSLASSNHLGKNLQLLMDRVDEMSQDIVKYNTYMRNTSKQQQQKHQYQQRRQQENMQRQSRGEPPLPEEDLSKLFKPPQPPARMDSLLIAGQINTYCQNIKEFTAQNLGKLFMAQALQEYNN
Summary of the method: as §1

[6] = target: T3, FAM105A (UniProt Q9NUU6)
T3 sequence (whole entry): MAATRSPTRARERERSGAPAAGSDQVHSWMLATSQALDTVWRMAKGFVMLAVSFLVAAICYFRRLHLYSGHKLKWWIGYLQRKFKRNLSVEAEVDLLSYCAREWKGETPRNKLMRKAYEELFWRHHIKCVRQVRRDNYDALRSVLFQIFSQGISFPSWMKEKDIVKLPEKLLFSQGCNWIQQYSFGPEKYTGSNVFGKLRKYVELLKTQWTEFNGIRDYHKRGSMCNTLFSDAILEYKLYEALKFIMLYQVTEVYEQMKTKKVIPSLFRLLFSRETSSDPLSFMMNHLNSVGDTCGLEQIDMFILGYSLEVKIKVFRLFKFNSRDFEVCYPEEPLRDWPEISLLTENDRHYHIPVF
Summary of the method: as §1

[7] = target: OTUB1 (UniProt Q96FW1)
Chain of OTUB1 (Q96FW1 whole entry): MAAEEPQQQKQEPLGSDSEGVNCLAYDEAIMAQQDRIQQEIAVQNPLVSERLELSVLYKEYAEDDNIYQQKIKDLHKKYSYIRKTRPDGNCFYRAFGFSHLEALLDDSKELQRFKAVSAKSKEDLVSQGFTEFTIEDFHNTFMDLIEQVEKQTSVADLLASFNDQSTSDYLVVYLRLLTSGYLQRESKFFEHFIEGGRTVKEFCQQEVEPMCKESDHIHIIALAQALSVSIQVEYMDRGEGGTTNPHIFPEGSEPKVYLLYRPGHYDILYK
Summary of the method: as §1

[8] = target: T4, OTUD4 (UniProt Q01804)
T4 sequence (whole entry): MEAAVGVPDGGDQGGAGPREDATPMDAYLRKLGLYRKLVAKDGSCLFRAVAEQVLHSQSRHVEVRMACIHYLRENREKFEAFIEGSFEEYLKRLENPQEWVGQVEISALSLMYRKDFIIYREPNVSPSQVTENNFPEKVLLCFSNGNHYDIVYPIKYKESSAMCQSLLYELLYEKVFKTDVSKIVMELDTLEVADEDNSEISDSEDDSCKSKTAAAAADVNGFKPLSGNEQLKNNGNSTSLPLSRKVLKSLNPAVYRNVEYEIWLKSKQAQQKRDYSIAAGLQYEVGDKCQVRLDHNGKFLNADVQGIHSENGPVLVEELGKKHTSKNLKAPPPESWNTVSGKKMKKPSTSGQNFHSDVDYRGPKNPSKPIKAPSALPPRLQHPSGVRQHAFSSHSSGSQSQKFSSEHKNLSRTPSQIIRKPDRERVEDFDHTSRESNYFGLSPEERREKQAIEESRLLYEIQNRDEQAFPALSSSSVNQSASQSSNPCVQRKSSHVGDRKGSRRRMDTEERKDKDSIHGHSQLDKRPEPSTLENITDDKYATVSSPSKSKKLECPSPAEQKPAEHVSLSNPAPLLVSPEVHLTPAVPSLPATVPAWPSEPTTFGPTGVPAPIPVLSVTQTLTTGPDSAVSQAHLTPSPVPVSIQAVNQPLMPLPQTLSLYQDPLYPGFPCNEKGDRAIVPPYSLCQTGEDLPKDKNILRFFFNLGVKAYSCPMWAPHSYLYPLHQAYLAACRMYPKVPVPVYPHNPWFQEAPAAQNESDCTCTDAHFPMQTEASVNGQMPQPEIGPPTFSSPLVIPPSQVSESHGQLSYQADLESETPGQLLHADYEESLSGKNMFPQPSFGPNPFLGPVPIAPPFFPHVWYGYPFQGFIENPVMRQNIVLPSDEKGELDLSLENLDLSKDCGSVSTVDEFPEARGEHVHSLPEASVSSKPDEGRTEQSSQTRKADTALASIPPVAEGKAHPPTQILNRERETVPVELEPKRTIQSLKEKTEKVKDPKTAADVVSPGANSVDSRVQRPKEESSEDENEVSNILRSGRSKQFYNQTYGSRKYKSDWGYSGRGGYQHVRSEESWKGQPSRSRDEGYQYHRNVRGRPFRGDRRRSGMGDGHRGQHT
Summary of the method: as §1

[9] = target: T5, OTUD5 (UniProt Q96G74)
T5 sequence (whole entry): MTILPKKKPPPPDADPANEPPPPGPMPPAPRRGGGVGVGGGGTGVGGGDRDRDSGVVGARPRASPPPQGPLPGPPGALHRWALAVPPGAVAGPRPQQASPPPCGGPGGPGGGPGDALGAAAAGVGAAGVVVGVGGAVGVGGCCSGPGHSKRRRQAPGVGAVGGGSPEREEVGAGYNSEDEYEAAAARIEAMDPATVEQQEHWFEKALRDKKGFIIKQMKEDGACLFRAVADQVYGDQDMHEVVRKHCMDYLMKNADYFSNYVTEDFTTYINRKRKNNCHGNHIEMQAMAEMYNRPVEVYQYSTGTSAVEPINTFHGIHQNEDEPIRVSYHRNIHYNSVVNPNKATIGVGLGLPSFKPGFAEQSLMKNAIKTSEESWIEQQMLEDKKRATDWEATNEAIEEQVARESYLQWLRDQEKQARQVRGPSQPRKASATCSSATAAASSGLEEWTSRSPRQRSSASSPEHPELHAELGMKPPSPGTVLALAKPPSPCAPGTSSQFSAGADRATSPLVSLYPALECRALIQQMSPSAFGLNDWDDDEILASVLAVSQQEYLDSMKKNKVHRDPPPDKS
Summary of the method: as §1

Measured: log2 ratio of Biotin-Ahx-Ub-VS probe labelling

O=C(CCl)N1CCC(C(=O)N2CCCCCC2)CC1
inactive: [1] 0.205 | [2] -0.407 | [3] -0.398 | [4] -0.0762 | [5] 0.0816 | [6] -0.0217 | [7] 0.0563 | [8] -0.035 | [9] -0.328
